The values below come from PubChem BioAssay (NCI).

Compounds without any hit were thinned out: in the full panel of roughly 79,000, 15% have a hit. Calls of active or inactive are those of the source. Cut-off read from the data, not from the text of the source: active = growth inhibition above about 70%; inactive = the rest.

The assay in a line: NCI Yeast Anticancer Drug Screen. Data for the bub3 strain (AID 167). To be noted: S. cerevisiae bub3 mutant strain, at 50.0 µM, active compounds read high. In short, it runs like this:
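Readout: yeast growth inhibition, expressed relative to vehicle-only wells. The test organism is a mutant strain from a panel with lesions in DNA repair or checkpoint genes.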
Regarding `COc1ccc(OC)c(NC(=O)c2ccc(Cl)c(Cl)c2)c1`, the growth inhibition was 13.6% (inactive).
The result for `C/C(Cl)=N\OC(=O)Nc1ccc([N+](=O)[O-])cc1` reads 87.2% (active); that for `Brc1ccccc1N=Nc1ccccc1Br`, -8.5% (inactive); that for `COC(=O)C(Cl)=C1CC1`, 6.25% (inactive).
`CC(=O)OC1CC2CCCCC2CC1[N+](C)(C)C` (stereo not drawn): the growth inhibition is 3.3% (inactive).
The result for `CC(C)(C(=O)O)c1ccccc1C(=O)c1ccccc1` reads -0.75% (inactive); that for `CCC1=C(C(C)=O)[C@@H]2CCCCC(C(=O)OC)[C@@H]2C1=O` (stereo partly drawn), 8.65% (inactive).
For `Nc1cc2[nH]cnc2c(=O)[nH]1`, the growth inhibition is 7.9% (inactive).
As for `Cc1nn(-c2nc(-c3ccc(Br)cc3)cs2)c(C)c1C`, the growth inhibition was 5.65% (inactive).
As to `Cc1cc(-c2ccc(Cl)cc2)c(C#N)c(=S)n1C1OC(CO)C(O)C(O)C1O` (stereo not drawn), the growth inhibition was -2.95% (inactive).
The result for `C/C=C/Sc1ccccc1C(=O)O` reads -22.6% (inactive).
The result for `C/C(=N/NC(N)=O)c1c(C)c(Cl)cc(Cl)c1OCCCC(C)C` reads 22.9% (inactive); that for `CN(C)c1ccc(/C=C(\C#N)c2cccc(F)c2)cc1`, 3.4% (inactive); that for `COc1ccccc1/C=C(\C#N)C(=O)O`, -6.65% (inactive).
Regarding `O=C(CC(=O)N1N=C(n2ccc3ccccc32)CC1c1ccccc1)Nc1cccc(Cl)c1` (stereo not drawn), the growth inhibition was -3.5% (inactive).
Then `CC(=O)OC1C/C(C)=C/CCC(C)/C=C/C2(C)CCC(C(C)(C)O)C12` (stereo not drawn), with 14.1% (inactive); and `C[N+](C)(C)c1cc2c(nn1)Nc1ccccc1S2`, with -17.8% (inactive).
Then `CCCCCCCCCCCCCCCC(=O)ON1C(=S)NC(C)(c2ccccc2)C1=S` (stereo not drawn), with 13.4% (inactive).
